Assay outcomes (PubChem BioAssay)
D2 antagonist: antagonizes the human D2 dopamine receptor; P14416; HEK293 TREx D2 cells, calcium flux, dopamine EC80; inhibition, % at 10 µM; actives 2% (n = 340,000); AID 485344; in the data active = inhibition above about 30%; inactive = below that, where a call was filed; note: 0% is about no effect
Target sequence (P14416 whole entry, looked up): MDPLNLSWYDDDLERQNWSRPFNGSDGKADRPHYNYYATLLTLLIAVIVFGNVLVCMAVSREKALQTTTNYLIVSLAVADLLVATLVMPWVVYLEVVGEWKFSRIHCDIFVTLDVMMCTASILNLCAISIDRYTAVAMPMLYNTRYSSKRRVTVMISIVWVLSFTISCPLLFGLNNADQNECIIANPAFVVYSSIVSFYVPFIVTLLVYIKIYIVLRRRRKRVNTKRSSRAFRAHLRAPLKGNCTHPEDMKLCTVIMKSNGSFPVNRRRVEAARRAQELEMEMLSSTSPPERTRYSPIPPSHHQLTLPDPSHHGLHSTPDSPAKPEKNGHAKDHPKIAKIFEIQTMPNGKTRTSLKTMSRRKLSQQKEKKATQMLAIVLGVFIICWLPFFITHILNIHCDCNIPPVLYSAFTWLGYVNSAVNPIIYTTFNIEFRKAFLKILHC
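Cells plated overnight at 30 C with tetracycline; no-wash calcium dye, 30–90 min RT; 10 s baseline; compound pinned; 180 s read; EC80 dopamine added; another 180 s read.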
D2 PAM-1: positive allosteric modulators of human D2 dopamine receptor; DiscoveRx D2 beta-arrestin cells, luminescence, 90 min; 100% = 57 uM dopamine signal; potentiation, % (no concentration beside the values); actives 0.23% (n = 360,000); in the data active = potentiation above about 50%; inconclusive = mostly about 30% to 49%
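D2 cells co-treated with compound plus 50 nM dopamine (EC20) for 90 min at 37 deg C to detect potentiation. Beta-arrestin recruitment was read as enzyme-fragment luminescence after 1 h at ambient temperature. Full response was set by 57 uM dopamine.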
B2AR arrestin: agonists driving beta-arrestin recruitment to human beta2-adrenergic receptor; Potency, µM (doses to about 46.1 µM), for inactives: at the highest dose activation, actives largely listed as activators; P07550; beta-arrestin recruitment to beta2AR, cell-based reporter; actives 0.02% (n = 330,000); active = well fitted activation curve with a large enough effect; inconclusive = small, poorly fitted or top-dose-only effect;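 note: potency is the fitted concentration of half-maximal effect; 0% = DMSO controls and full agonism = EC100 isoproterenol or metaproterenol; nearly all actives have a fitted effect of over 65% in size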
D2 ag-1: activates the human D2 dopamine receptor | P14416 | HEK293 T-REx D2 cells, calcium flux agonist mode | activation, % at 2 µM | actives 0.53% (n = 340,000) | AID 485358;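 active = activation over 3 SD above normal in the single-dose calcium agonist read, cut at about 30% in these data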; note: 0% is about no effect
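Agonism is scored from calcium flux in a force-coupled, inducible HEK293 cell line expressing D2, read kinetically for 180 s after compound addition against dopamine controls.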
D2 ag-2: agonists of human D2 dopamine receptor (beta-arrestin) | DiscoveRx PathHunter D2 beta-arrestin, luminescence, 90 min; 100% = 57 uM dopamine signal | actives 0.084% (n = 360,000) | activation, % (concentration not given with the values); in the data active = activation above about 40%; inconclusive = between about 15% and that limit
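Agonist mode: compounds alone added to overnight-plated D2 PathHunter cells for 90 min at 37 C, with 57 uM final dopamine (EC100) defining full response. Beta-arrestin recruitment detected by chemiluminescent reagent, read after 1 h at ambient temperature.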
D2 PAM-2: positive allosteric modulators of human D2 dopamine receptor. HEK293 T-REx D2, calcium flux, EC20 dopamine potentiation. actives 0.34% (n = 340,000). potentiation, % at 10 µM;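 active = potentiation over 3 SD above the plate norm, cut at about 30% in these data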; note: 0% is about no effect
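Using a no-wash calcium dye in inducible, force-coupled HEK293 Trex cells expressing D2, we tracked fluorescence each second for 180 s after compound, then for 180 s after EC20 dopamine to detect augmented signalling.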
An asterisk follows results filed as active; ? = inconclusive; · = no result given; ! = a repeat was not active. Only some compounds are listed: those with a hit (about 2.4% of all), similar ones and a draw of the others.

SMILES | D2 antagonist | D2 PAM-1 | B2AR arrestin | D2 ag-1 | D2 ag-2 | D2 PAM-2
Cc1cc(Cl)cc(C)c1OCCNCc1ccccc1 | 17 | -41 | 0% | 2 | -2 | -17
S=c1[nH]c(-c2ccccc2)cn1/N=C/c1ccc(Br)cc1 | 36* | -18 | 2% | 0 | -1 | -25
CCc1c(C)nc2nc(SCc3ccccc3Cl)[nH]n2c1=O | 32* | -2 | 0% | 0 | -1 | -2
O=C(CCCCCN1C(=O)c2ccccc2C1=O)Nc1ccccc1F | 12 | -5 | 0% | 0 | -4 | 2
COc1ccc(S(=O)(=O)N2CCC(NC(=O)OCc3c(Cl)cccc3Cl)CC2)cc1 | 35* | -7 | 0% | 1 | -2 | 5
Cc1nn(CC(=O)NCCN2CCOCC2)c(=O)c2ccccc12 | 8 | -7 | -1% | 0 | -4 | 1
Clc1ccc2oc(-c3ccccn3)nc2c1 | -12 | 4 | 0% | 1 | 0 | 4
O=c1c2sccc2nc(SCc2ccc([N+](=O)[O-])cc2)n1Cc1ccccn1 | 16 | -11 | 4% | -2 | -3 | -3
O=C(O)CCC(=O)NN1C(=O)c2ccccc2NC1c1ccco1 (stereo not drawn) | 7 | 1 | -1% | 0 | 2 | -1
CS(=O)(=O)N1CCc2cc(C(=O)O)ccc21 | 0 | 1 | 0% | -1 | -1 | 31*
S=C(NC1CCCCC1)NC1CC2CCC(C1)N2Cc1ccccc1 (stereo not drawn) | 77* | -23 | 0% | 1 | -6 | -9
COc1ccc(C2=Nc3ccccc3NC(=O)C2N(Cc2ccc(F)cc2)C(=O)c2ccco2)cc1 (stereo not drawn) | · | -8 | · | · | -8 | ·
COc1ccc(Cl)cc1NC(=O)CN(C)C(=O)COc1ccccc1F | 7 | 17 | -1% | 0 | -4 | -7
COc1ccccc1N1CCN(C(=O)c2ccoc2C)CC1 | 35* | -5 | 0% | 1 | 0 | -6
COc1ccc(OC)c(-n2c(SCC(=O)NCc3ccco3)nnc2-c2c[nH]c3ccccc23)c1 | 4 | -3 | 0% | 0 | 0 | 3
Cc1nc2c(C(=O)NCCC(C)C)c[nH]n2c(=O)c1Cc1ccccc1F | 37* | 5 | 0% | 1 | 3 | 5
COCC(=O)N(Cc1cc2ccc(C)c(C)c2n2nnnc12)C1CCCC1 | 8 | -3 | 0% | 0 | 1 | 37*
O=C(NC1CC2CCCC(C1)N2Cc1ccc(F)cc1)c1ccc(F)cc1 (stereo not drawn) | 75* | -75 | 0% | 1 | -9 | -22
CCOC(=O)c1c(C)[nH]c(C(=O)C(C)Sc2ccc(Cl)cc2)c1C (stereo not drawn) | 16 | 2 | 0% | -1 | 1 | 32*
Cc1ccc(/C=N/N(C)S(=O)(=O)c2ccc(C)cc2)cc1 | -5 | -7 | -1% | 0 | 9 | 5
CCOc1ccc(NC2=CC(=O)C(=O)c3ccccc32)cc1 | · | 21 | · | · | 7 | ·
CC(=O)N(Cc1cccnc1)Cc1cc2ccccc2[nH]c1=O | -9 | -9 | -1% | 0 | -1 | -8
COc1ccc(CC(N)c2csc(NC(=O)Nc3cccc(C(F)(F)F)c3)n2)cc1 (stereo not drawn) | · | 4 | · | · | ? | ·
S=C(NCc1ccco1)Nc1ccccc1 | 31* | -3 | -1% | 0 | 2 | 8
CCOc1ccc(-c2c(C)nn3c(C)c(C(=O)NCCc4ccccc4)cnc23)cc1OCC | · | · | · | 2 | · | -2
SMILES | D2 antagonist | D2 PAM-1 | B2AR arrestin | D2 ag-1 | D2 ag-2 | D2 PAM-2
COc1cc(Cl)c(C)cc1NC(=O)CC1SC(N2CCOCC2)=NC1=O (stereo not drawn) | 99* | -4 | 3% | -1 | 0 | -23
C=CCNC(=S)Nc1cc(Cl)ccc1OC | 14 | -21 | 0% | -1 | 0 | -14
COc1ccc(-n2c(SCC(=O)Nc3ccccc3)nc3c(c2=O)SCC3)cc1 | 31* | -6 | -1% | -1 | -2 | 12
CCOC(=O)Cn1c(CN2CCN(c3cccc(Cl)c3)CC2)nc2c1c(=O)[nH]c(=O)n2C | 30* | -7 | 0% | 0 | -4 | -25
CCOc1ccc(C(C)NC(=S)NC2CCCCC2)cc1OCC (stereo not drawn) | 41* | -12 | 4% | -1 | -4 | -6
CCC(C)NS(=O)(=O)c1ccc(NC(=O)c2ccc([N+](=O)[O-])cc2Cl)cc1 (stereo not drawn) | 37* | -3 | 0% | -2 | -3 | 5
CCN1CCSc2ccc(C(=O)NCc3ccc(OC(C)C)cc3)cc21 | 60* | -12 | 0% | 2 | -4 | -14
O=C1NC(c2ccc(-c3ccccc3[N+](=O)[O-])o2)C(C(=O)c2ccc(F)cc2)C(O)(C(F)(F)F)N1 (stereo not drawn) | 27 | 58* | 15% | 1 | ? | 17
OCCNCCOc1ccccc1-c1ccccc1 | 66* | -24 | 0% | 3 | 2 | -10
CCn1c(C(=O)N2CCCC(C(=O)NCCCOC)C2)cc2sccc21 (stereo not drawn) | · | · | · | -1 | · | -1
Cc1ccccc1OCC(=O)Nc1ccc2[nH]c(=O)sc2c1 | · | · | · | 0 | · | -10
Cc1ccc(C(=O)Sc2cccccc2=O)cc1 | 37* | -15 | 0% | 4 | -7 | 7
O=C(NOCc1ccccc1)c1ccc(Cl)cc1Cl | 0 | -2 | 0% | 1 | 2 | 1
CN(C)C(=O)Oc1ccc[n+](C)c1 | 15 | 22 | -1% | 1 | -3 | -7
c1ccc(-c2nnc3sc(CN4CCc5ccccc54)cn23)cc1 | -25 | 3 | 3% | 1 | -1 | -10
CCc1ccc(S(=O)(=O)Nc2cc3c(cc2N2CCOCC2)n(C)c(=O)c(=O)n3C)cc1 | -6 | -5 | 0% | 0 | -4 | -2
Cc1c(NC(=O)c2cccnc2Cl)c(=O)n(-c2ccccc2)n1C | 36* | -6 | -1% | 0 | -5 | -8
CC(=O)NC1CC2CCCC(C1)N2Cc1ccc(C)cc1 (stereo not drawn) | 54* | -67 | 0% | 0 | -4 | -26
CN(C)S(=O)(=O)Nc1ccc(Oc2ccccc2)cc1 | 35* | -20 | -1% | 0 | -1 | 3
CC1(C(=O)NNC(=O)c2ccc([N+](=O)[O-])cc2)CC1(Br)Br (stereo not drawn) | 37* | -28 | -1% | 0 | -5 | 4
CN(CCCOc1ccccc1F)Cc1ccccc1 | 19 | -5 | 1% | -1 | -1 | -22
